G9a inh: blocks human histone lysine methyltransferase G9a; Potency, µM (highest dose often 102 µM), without a hit: top-dose activity, negative = inhibition, usual class: inhibitors; Q96KQ7; actives 8.8% (n = 350,000); AID 504332; G9a H3K9 monomethylation, AlphaScreen, 2 h; further: on the % scale 0 is the no-effect control and ±100 the full control effect; nearly all actives have a fitted effect of over 75% in size
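AlphaScreen read-out: biotin-H3K9 peptide (500 nM) methylation by 20 nM enzyme with 20 uM SAM, 2 h at room temperature after 15 min compound preincubation; anti-monomethyl H3K9 antibody plus donor/acceptor beads, 10 min dark.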
VDR inhibitor: blocks the human vitamin D receptor; actives 0.93% (n = 400,000); VDR-SRC2-3 peptide fluorescence polarization, 2 h; Potency, µM, inactives show max response, negative = inhibition, hits mostly inhibitors; further: on the % scale 0 is the no-effect control and ±100 the full control effect
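Inhibition of the VDR/SRC2-3 peptide interaction is quantified by fluorescence polarization. Compounds (23 nl, pintool) incubate with the reagents for 2 hours at ambient room temperature.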
BAZ2B block: inhibitors of human BAZ2B bromodomain | AlphaScreen BAZ2B-H3K14Ac peptide displacement | Potency, µM (titrated, usually from 114 µM), for inactives: at the top dose activity change, negative = inhibition, most hits filed as inhibitors | actives 4.4% (n = 360,000) | AID 504333; further: on the % scale 0 is the no-effect control and ±100 the full control effect; nearly all actives have a fitted effect of over 60% in size
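Inhibition is scored as reduced AlphaScreen emission. The BAZ2B/b-H3(5-23)K14Ac complex (50 nM each) in PBS pH 7.4, 0.01% Tween-20 meets compound (up to 110 uM) for 30 min at RT before bead addition.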
HP1b binding inh: blocks HP1-beta chromodomain binding to methylated histone tails; AlphaScreen HP1-beta / biotin-H3K9me3 peptide binding; actives 0.56% (n = 390,000); Potency, µM (titrated, usually from 114 µM), for the others: at the top dose activity change, negative = inhibition, actives largely listed as inhibitors; further: nearly all actives have a fitted effect of over 70% in size
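AlphaScreen: HP1-beta (50 nM) preformed 30 min with biotin-H3(1-18)K9me3 peptide (50 nM) in PBS pH 7.4, 0.01% Tween-20. Compound added for 30 min at RT, then streptavidin donor/nickel chelate acceptor beads (10 ug/mL) for 30 min.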
PLK1 PBD inh: inhibitors of human PLK1 polo-box domain binding | P53350 | Plk1 PBD binding of FITC phosphopeptide, fluorescence polarization | Potency, µM, for inactives: max response, negative = inhibition, hits mostly inhibitors | actives 2.8% (n = 360,000); further: series mostly up to about 57 µM; on the % scale 0 is the no-effect control and ±100 the full control effect; nearly all actives have a fitted effect of over 65% in size
Target sequence (P53350 whole entry, looked up, the tested form may be a part): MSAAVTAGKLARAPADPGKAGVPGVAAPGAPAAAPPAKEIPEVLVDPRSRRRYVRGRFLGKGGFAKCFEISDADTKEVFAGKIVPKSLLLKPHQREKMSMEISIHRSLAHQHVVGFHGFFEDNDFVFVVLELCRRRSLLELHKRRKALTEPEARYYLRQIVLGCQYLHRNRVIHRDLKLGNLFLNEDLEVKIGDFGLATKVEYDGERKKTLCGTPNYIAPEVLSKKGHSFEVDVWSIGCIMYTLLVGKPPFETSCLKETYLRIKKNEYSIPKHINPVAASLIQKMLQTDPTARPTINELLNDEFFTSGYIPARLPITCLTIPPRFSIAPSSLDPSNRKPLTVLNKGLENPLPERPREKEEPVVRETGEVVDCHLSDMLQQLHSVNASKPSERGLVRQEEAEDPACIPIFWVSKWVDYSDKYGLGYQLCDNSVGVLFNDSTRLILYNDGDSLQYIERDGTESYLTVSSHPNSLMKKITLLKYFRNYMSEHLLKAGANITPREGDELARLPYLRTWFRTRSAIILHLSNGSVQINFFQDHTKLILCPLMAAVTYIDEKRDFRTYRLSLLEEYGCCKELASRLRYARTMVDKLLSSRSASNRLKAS
JMJD2A Tudor inh: blocks the human JMJD2A Tudor domain. Potency, µM (titrated, usually from 114 µM), without a hit: at the highest dose activity change, negative = inhibition, actives largely listed as inhibitors. AlphaScreen JMJD2A-Tudor / H3K4me3 peptide binding. actives 4.4% (n = 390,000). O75164; further: on the % scale 0 is the no-effect control and ±100 the full control effect; nearly all actives have a fitted effect of over 50% in size
Numbers without * were called inactive; u = inconclusive; x = no result given; [ ] = remark or other dose. A selection: hits, their analogues and other compounds. The true share with any hit is near 11%. The call rests on the fitted dose curve; in most records, active means well fitted curve in the direction sought with a large enough effect; inconclusive means small, poorly fitted or top-dose-only effect, or another doubt; inactive means no such curve, though single readings can be large; an effect the other way counts as inactive or inconclusive. Potency means the concentration at half of the fitted maximal effect.

SMILES	G9a inh	VDR inhibitor	BAZ2B block	HP1b binding inh	PLK1 PBD inh	JMJD2A Tudor inh
COC(=O)c1cc(S(=O)(=O)N2CCCCCC2)c[nH]1	5%	-4%	-1%	29%	4%	-10%
Cc1cccc(NC(=O)CSc2nnc([C@H](C)NC(=O)OC(C)(C)C)o2)c1C	9%	u	-12%[57.1 µM]	8%	27µM*	u
CCN(CC)c1ccc(NC(=O)c2sc3nc(-c4ccccc4)cn3c2C)cc1	5µM*	-4%	7.9µM*	-37%[57 µM]	x	28µM*
Oc1cccc2c(NC(=S)Nc3ccc(SC(F)F)cc3)cccc12	40µM*	-28%	45µM*	u	-26%	u
O=C(COc1cc2oc(=O)cc(-c3ccccc3)c2cc1Cl)NCc1ccccn1	15%	7%	-17%[57.1 µM]	28%	-7%	-16%
CSc1nnc2c(=O)[nH]c(=O)n(C)c2n1	x	6%	x	11%	-4%	-4%
Cc1nnc2sc(SCC(=O)Nc3ccc(Cl)cc3)nn2c1=O	5%	-5%	40µM*	61%	7%	u
COc1cc(OC)c2c(=O)c(O)c(-c3ccc(OC)c(OC)c3)oc2c1	x	3%	x	x	x	x
O=C(c1ccccc1[N+](=O)[O-])N1CCC(Cc2ccccc2)CC1	13%[0.501 µM]	0%	-8%[57.1 µM]	39%	-4%	-25%
Cc1ccc(-c2nnn(CC(=O)N(c3cccc(F)c3)C(C(=O)NC(C)(C)C)c3ccco3)n2)o1 (stereo unspecified)	50µM*	10%	-27%	27%	-5%	-13%
CCC(C)NC(=O)N1c2ccccc2Sc2ccccc21 (stereo unspecified)	45µM*	12%	-28%	5%	-12%	u
CC1=C(C(N)=O)C(c2ccccc2F)n2nc(-c3ccc(Cl)cc3)nc2N1 (stereo unspecified)	19%[59 µM]	-14%	2%	37%	x	-11%
Cc1ccc(C)c(OCCCCN2CCNCC2)c1C	u	3%	-22%	54%	-3%	-23%
CCN(c1ccccc1)S(=O)(=O)c1ccc(Oc2ccccc2C(C)=O)nc1	x	-7%	x	43%	-5%	11%
Cc1cc(=O)oc2cc(OCC(=O)Nc3ccc(CN4CCOCC4)cc3)c(Cl)cc12	-6%[59 µM]	19%	-4%	12%	-16%	-3%
Cn1c(=O)oc2cc(S(=O)(=O)CCC(=O)Nc3ccccc3)ccc21	41%	9%	-2%	17%	-6%	-7%
Cc1ccc(C(C)C)c(OCCN(C)C)c1	3.5µM*	7%	35µM*	u	0%	2.8µM*
CCN(c1ccccc1)S(=O)(=O)c1ccc(OC)c(NC(=O)CCc2nc3ccccc3c(=O)[nH]2)c1	45µM*	-13%	-1%	11%	0%	-15%
Cn1c(=S)[nH]c2cc(C(=O)N3CCN(C(=O)c4ccccc4)CC3)ccc2c1=O	x	-8%	x	47%	x	79µM*
Cc1nc(NC(C)c2ccccc2)c2c3c(sc2n1)CCC3 (stereo unspecified)	13%	6%	2%	23%	-1%	-13%
CCN(c1ccccc1)S(=O)(=O)c1ccc(OC)c(NC(=O)COc2ccc(C(C)=O)cc2)c1	56µM*	1%	6%	16%	5%	-10%
COc1ccccc1C(=O)OCC(=O)Nc1ccc(Cl)cn1	8%	-9%	16%	35%	5%	4%
Cc1ccccc1C(=O)c1c[nH]c(C(=O)NCc2cccs2)c1	-6%[12.7 µM]	-7%	u	-2%	27µM*	-25%[11.4 µM]
CCOc1ccc(/C=C/C2=Cc3c(sc(NC(=O)CSc4n[nH]c(N)n4)c3C#N)C(C)(C)C2)cc1	u	-5%	40µM*	-30%	-16%	u
Cc1cccc(N2CCN(c3ccc(N4C(=O)CCCC4=O)cc3[N+](=O)[O-])CC2C)c1 (stereo unspecified)	u	11%	28µM*	u	-8%	u
COC(=O)Cc1cc(=O)n2[nH]cnc2n1	-33%[0.501 µM]	7%	79µM*	13%	-4%	-11%
